# According to PubChem BioAssay:
# Activity calls are given as the source filed them. Unless noted, no rule for the calls is given here.
# How the values were obtained:
# [1] = resazurin metabolic signal in HepG2 cells – cell-based, resazurin fluorescence, 24 h, PK04 Diversity Set, profiling panel (AID 1172); conditions: HepG2 viability, higher = more signal; also: test concentration not given here
# [2] = budding yeast growth changes without added modifier – OD600, strain BY4716, 24 h, basal condition, primary screen (AID 1173); conditions: S. cerevisiae BY4716 growth, OD600, 24 h; higher = more signal, called active from +8 up or from −8 down
# [3] = viability profiling in MM1S myeloma cells – cell-based, resazurin fluorescence, basal, 24 h, PK04 Diversity Set, profiling panel (AID 1174); conditions: higher = more signal, called active from +8 up or from −8 down;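 also: MM1S multiple myeloma cell line; test concentration not given here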
# [4] = target: Dihydroorotate dehydrogenase (quinone), mitochondrial (Plasmodium falciparum (isolate 3D7)) (UniProt Q08210); experiment: inhibition of P. falciparum DHODH – biochemical, C-terminal His tag, absorbance 600 nm, primary screen (AID 1175); conditions: PfDHODH enzyme, DCIP absorbance 600 nm; higher = more signal, called active from +8 up or from −8 down;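 also: recombinant parasite enzyme with a five histidine tag at its C terminus; test concentration not given here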
# Chain of Dihydroorotate dehydrogenase (quinone), mitochondrial (Plasmodium falciparum (isolate 3D7)) (Q08210 whole entry, looked up): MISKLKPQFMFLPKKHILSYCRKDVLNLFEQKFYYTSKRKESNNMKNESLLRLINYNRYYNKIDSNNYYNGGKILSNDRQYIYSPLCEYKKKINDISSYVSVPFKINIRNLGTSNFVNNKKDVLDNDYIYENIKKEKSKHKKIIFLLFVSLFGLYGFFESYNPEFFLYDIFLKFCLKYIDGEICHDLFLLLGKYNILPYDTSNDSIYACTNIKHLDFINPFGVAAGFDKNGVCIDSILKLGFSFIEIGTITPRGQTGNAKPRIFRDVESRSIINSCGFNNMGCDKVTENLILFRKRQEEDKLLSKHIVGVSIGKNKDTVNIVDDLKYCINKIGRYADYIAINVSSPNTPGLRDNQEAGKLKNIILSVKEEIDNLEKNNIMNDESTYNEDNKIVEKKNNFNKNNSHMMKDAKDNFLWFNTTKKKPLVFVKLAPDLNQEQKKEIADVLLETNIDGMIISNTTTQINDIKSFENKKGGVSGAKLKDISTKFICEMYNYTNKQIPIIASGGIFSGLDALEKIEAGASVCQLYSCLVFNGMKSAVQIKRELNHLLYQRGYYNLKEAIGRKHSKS
# [5] = inhibition of PAO1 biofilm formation – strain PAO1, LB-PBS medium, absorbance 600 nm, primary screen (AID 1176); also: test concentration not given here; conditions: P. aeruginosa PAO1 growth/biofilm, A600, 12 h; higher = more signal
# [6] = growth modulation of vineyard yeast isolate – strain RM11-1a, OD600, basal, 24 h, primary screen (AID 1177);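 also: cultures grown under basal conditions with no added stressor; test concentration not given here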; conditions: S. cerevisiae RM11-1a growth, OD600, 24 h; higher = more signal, called active from +8 up or from −8 down
# [7] = growth of efflux-deficient E. coli DRC39 – strain DRC39, OD650, 24 h, E. coli filamentation inducers, primary screen (AID 1178);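 also: growth measured as culture turbidity by optical density at 650 nm; test concentration not given here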; conditions: E. coli DRC39 acrAB, higher = more signal, called active from +8 up or from −8 down
# [8] = growth of efflux-deficient E. coli DRC39 – strain DRC39, OD650, 48 h, E. coli filamentation inducers, primary screen (AID 1179);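 also: screen aims at cell division blockers that make cells filament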; conditions: E. coli DRC39 delta-acrAB growth, higher = more signal, called active from +8 up or from −8 down
# [9] = viability profiling in RPMI8226 myeloma cells – cell-based, resazurin fluorescence, basal, 24 h, PK04 Diversity Set, profiling panel (AID 1180); conditions: higher = more signal;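 also: RPMI8826 multiple myeloma cell line at 5000 cells per well; test concentration not given here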
# [10] = target: E3 ubiquitin-protein ligase XIAP (Homo sapiens) (UniProt P98170); experiment: small molecules binding XIAP protein – biophysical, small-molecule microarray, fluorescence 635 nm, primary screen (AID 1181); conditions: higher = more signal;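 also: score merges 667 nm emission and signal to noise over triplicate slides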
# Chain of E3 ubiquitin-protein ligase XIAP (Homo sapiens) (P98170 whole entry, looked up): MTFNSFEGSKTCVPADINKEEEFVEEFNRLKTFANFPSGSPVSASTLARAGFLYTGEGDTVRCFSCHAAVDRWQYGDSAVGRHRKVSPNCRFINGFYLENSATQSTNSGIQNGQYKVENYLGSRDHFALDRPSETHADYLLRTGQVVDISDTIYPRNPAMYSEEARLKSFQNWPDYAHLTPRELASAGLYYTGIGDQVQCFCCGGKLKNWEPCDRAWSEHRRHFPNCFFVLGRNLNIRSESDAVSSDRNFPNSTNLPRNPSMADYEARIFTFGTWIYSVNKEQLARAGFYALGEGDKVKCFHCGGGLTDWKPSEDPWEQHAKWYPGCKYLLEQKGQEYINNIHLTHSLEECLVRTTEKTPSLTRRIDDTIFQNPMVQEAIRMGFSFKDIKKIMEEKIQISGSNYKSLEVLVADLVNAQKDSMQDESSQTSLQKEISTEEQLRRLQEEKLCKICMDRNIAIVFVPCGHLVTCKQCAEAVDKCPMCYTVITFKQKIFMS
SMILES,z-score [1],z-score [2],z-score [3],composite z-score [4],z-score [5],z-score [6],z-score [7],z-score [8],z-score [9],composite z-score [10]
COc1ccc(CCNC(=O)[C@@]2(C)c3ccccc3C(=O)N(Cc3cc(F)cc(C(F)(F)F)c3)[C@H]2c2ccc(CO)cc2)cc1,-0.469,-0.513 (inactive),1.02 (inactive),0.917 (inactive),0.593 (inactive),1.1 (inactive),0.568 (inactive),0.453 (inactive),0.652,0.003
C=CCNC(=O)[C@H]1[C@@H]2C(=O)O[C@@H](c3ccccc3)[C@@H](c3ccccc3)N2[C@@H](c2ccc(OCCO)cc2)[C@]12C(=O)Nc1ccc(C#CC3=CCCCC3)cc12,0.735,2.06 (inactive),-1.21 (inactive),0.472 (inactive),0.269 (inactive),2.97 (inactive),0.0358 (inactive),-0.198 (inactive),-2.77,0.0435
OC([C@@H]1CC(c2ccccc2)=NO1)[C@H]1CC(c2ccccc2)=NO1 (stereo not given in full),0.447,-1.39 (inactive),0.129 (inactive),-0.543 (inactive),-0.0704 (inactive),1.16 (inactive),2.32 (inactive),1.16 (inactive),0.236,-0.159
CN(C)CCCCCCNC(=O)[C@@H]1C[C@@H]2C(=O)N[C@@H](CCCCN)C(=O)N2[C@@H]1c1cccc(OCCO)c1,-0.205,-0.707 (inactive),0.364 (inactive),-1.12 (inactive),1.29 (inactive),-2.27 (inactive),0.731 (inactive),-0.199 (inactive),0.393,3.31
Cc1ccc(S[C@]2(C(=O)NCCN3CCOCC3)CC(=O)N(Cc3ccccc3Cl)[C@@H]2c2ccc(CO)cc2)cc1,0.286,-0.709 (inactive),1.04 (inactive),-0.245 (inactive),0.621 (inactive),0.381 (inactive),0.381 (inactive),0.237 (inactive),0.958,0.0428
CC(C)(C)OC(=O)CC[C@@]1(C(=O)NCCN2CCOCC2)N=C(c2ccc(OCCCO)cc2)O[C@@H]1c1ccccc1N=[N+]=[N-],-0.583,-0.643 (inactive),-1.76 (inactive),-0.462 (inactive),0.41 (inactive),0.0002 (inactive),-0.0723 (inactive),-0.169 (inactive),-0.601,0.0877
CN1C(=O)C2C=CC(C(O)c3cccs3)N(Nc3ccccc3)C2C1=O (stereo not given),-0.698,0.702 (inactive),-0.861 (inactive),-0.607 (inactive),0.847 (inactive),-0.0337 (inactive),-0.947 (inactive),-0.724 (inactive),-1.15,0.311
CC(C)c1ccc(NN2C(C(O)c3cc(C(F)(F)F)cc(C(F)(F)F)c3)C=CC3C(=O)N(c4ccccc4)C(=O)C32)cc1 (stereo not given),-2.42,-1.33 (inactive),-3.12 (inactive),0.643 (inactive),1.18 (inactive),1.79 (inactive),-0.447 (inactive),-0.729 (inactive),-5.25,0.0813
CN1C(=O)C2C=CC(C(O)c3ccc(I)cc3)N(N3CCCCC3)C2C1=O (stereo not given),-1.17,-3.86 (inactive),-2.13 (inactive),0.0552 (inactive),0.338 (inactive),-0.0818 (inactive),-0.709 (inactive),-1.11 (inactive),-1.26,0.33
O=C(C1N=C(c2ccc(OCCCO)cc2)N(c2ccccc2)O1)N1CCOCC1 (stereo not given),0.55,-1.3 (inactive),0.466 (inactive),-1.09 (inactive),-0.91 (inactive),-1 (inactive),1.42 (inactive),1.92 (inactive),2.12,-0.163
CCCC=C(CCC)[C@@H](NS(=O)(=O)c1cccs1)c1ccc(C(=O)OC)cc1,-0.395,0.91 (inactive),1.18 (inactive),0.335 (inactive),0.535 (inactive),1.59 (inactive),0.588 (inactive),-0.424 (inactive),-5.85,0.0248
